From the supplement of paper PMC11732987, “Enantioselective OTUD7B fragment discovery through chemoproteomics screening and high-throughput optimisation” (Communications Chemistry, 2025)

Key:
Experiment in all cases: log2 ratio of Biotin-Ahx-Ub-VS probe labelling (fragment/DMSO); higher = less target engagement (more negative = stronger competition), active = hit call of the paper (q ≤ 0.05, log2 ratio ≤ -1)
Conditions in all cases: compound concentration: 200 uM; treatment time: 3 h
USP19 = target: T1, USP19 (UniProt O94966)
T1 sequence (whole entry): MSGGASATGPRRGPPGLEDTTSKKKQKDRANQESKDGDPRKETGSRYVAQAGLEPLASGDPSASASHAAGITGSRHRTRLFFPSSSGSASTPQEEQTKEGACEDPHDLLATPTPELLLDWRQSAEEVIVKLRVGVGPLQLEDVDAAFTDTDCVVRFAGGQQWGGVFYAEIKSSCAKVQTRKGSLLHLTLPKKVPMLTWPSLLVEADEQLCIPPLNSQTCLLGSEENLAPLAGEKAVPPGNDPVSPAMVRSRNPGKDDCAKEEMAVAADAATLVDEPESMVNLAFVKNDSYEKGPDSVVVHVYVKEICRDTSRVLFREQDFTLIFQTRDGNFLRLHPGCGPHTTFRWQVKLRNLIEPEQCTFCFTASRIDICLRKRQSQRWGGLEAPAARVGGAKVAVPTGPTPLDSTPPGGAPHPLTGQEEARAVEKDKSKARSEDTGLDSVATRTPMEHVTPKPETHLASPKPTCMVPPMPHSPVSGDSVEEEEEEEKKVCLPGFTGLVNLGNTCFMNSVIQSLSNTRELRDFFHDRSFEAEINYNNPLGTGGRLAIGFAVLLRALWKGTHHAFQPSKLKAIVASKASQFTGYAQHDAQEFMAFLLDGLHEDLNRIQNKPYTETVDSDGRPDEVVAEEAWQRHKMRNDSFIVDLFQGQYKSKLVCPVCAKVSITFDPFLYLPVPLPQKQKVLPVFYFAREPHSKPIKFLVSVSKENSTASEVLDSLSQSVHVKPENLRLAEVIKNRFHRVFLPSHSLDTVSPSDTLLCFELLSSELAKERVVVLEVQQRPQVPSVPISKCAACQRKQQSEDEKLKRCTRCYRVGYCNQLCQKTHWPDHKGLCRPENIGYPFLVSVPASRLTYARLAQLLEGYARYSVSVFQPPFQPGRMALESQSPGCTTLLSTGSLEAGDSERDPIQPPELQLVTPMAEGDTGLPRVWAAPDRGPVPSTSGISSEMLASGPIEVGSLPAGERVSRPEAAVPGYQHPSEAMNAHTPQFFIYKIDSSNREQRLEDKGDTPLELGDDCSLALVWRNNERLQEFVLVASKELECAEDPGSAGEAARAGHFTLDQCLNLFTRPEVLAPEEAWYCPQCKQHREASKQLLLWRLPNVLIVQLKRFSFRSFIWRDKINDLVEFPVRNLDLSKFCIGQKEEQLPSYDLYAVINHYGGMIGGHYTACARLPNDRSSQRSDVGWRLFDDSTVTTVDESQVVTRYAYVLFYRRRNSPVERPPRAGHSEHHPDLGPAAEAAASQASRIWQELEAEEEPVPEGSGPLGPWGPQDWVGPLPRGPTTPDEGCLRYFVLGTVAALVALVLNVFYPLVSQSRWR
Outline: (§1)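 Each value is an average log2 ratio of fragment to vehicle, tested by unpaired t-test. The underlying Spectronaut label-free quantities were global-median-normalised, and only proteins with ≥2 unique peptides were included. Triplicate HEK293T lysate samples (495 µg) were exposed to fragment at 200 µM or vehicle for 3 h, then to Biotin-Ahx-Ub-VS at 0.5 µM final for 1 h, before NeutrAvidin enrichment of labelled DUBs, LysC and trypsin digestion, and diaPASEF LC-MS/MS.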

USP22 = target: T2, USP22 (UniProt Q9UPT9)
T2 sequence (whole entry): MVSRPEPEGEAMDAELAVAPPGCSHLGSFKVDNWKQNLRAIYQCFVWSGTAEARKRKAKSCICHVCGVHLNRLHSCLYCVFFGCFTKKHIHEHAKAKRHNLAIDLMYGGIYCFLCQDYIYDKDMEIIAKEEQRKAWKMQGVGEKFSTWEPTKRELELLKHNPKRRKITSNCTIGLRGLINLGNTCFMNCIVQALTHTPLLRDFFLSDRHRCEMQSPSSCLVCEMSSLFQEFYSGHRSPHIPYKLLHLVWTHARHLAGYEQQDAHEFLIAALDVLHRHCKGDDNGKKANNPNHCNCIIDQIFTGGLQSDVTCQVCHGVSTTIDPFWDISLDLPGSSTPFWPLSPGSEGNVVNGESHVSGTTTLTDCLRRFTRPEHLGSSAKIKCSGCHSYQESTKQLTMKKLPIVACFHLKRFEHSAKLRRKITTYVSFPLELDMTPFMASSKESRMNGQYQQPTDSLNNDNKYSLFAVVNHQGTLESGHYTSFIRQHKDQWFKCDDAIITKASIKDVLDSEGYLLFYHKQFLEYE
Outline: as §1

USP24 = USP24 (UniProt Q9UPU5)
Chain of USP24 (Q9UPU5 whole entry): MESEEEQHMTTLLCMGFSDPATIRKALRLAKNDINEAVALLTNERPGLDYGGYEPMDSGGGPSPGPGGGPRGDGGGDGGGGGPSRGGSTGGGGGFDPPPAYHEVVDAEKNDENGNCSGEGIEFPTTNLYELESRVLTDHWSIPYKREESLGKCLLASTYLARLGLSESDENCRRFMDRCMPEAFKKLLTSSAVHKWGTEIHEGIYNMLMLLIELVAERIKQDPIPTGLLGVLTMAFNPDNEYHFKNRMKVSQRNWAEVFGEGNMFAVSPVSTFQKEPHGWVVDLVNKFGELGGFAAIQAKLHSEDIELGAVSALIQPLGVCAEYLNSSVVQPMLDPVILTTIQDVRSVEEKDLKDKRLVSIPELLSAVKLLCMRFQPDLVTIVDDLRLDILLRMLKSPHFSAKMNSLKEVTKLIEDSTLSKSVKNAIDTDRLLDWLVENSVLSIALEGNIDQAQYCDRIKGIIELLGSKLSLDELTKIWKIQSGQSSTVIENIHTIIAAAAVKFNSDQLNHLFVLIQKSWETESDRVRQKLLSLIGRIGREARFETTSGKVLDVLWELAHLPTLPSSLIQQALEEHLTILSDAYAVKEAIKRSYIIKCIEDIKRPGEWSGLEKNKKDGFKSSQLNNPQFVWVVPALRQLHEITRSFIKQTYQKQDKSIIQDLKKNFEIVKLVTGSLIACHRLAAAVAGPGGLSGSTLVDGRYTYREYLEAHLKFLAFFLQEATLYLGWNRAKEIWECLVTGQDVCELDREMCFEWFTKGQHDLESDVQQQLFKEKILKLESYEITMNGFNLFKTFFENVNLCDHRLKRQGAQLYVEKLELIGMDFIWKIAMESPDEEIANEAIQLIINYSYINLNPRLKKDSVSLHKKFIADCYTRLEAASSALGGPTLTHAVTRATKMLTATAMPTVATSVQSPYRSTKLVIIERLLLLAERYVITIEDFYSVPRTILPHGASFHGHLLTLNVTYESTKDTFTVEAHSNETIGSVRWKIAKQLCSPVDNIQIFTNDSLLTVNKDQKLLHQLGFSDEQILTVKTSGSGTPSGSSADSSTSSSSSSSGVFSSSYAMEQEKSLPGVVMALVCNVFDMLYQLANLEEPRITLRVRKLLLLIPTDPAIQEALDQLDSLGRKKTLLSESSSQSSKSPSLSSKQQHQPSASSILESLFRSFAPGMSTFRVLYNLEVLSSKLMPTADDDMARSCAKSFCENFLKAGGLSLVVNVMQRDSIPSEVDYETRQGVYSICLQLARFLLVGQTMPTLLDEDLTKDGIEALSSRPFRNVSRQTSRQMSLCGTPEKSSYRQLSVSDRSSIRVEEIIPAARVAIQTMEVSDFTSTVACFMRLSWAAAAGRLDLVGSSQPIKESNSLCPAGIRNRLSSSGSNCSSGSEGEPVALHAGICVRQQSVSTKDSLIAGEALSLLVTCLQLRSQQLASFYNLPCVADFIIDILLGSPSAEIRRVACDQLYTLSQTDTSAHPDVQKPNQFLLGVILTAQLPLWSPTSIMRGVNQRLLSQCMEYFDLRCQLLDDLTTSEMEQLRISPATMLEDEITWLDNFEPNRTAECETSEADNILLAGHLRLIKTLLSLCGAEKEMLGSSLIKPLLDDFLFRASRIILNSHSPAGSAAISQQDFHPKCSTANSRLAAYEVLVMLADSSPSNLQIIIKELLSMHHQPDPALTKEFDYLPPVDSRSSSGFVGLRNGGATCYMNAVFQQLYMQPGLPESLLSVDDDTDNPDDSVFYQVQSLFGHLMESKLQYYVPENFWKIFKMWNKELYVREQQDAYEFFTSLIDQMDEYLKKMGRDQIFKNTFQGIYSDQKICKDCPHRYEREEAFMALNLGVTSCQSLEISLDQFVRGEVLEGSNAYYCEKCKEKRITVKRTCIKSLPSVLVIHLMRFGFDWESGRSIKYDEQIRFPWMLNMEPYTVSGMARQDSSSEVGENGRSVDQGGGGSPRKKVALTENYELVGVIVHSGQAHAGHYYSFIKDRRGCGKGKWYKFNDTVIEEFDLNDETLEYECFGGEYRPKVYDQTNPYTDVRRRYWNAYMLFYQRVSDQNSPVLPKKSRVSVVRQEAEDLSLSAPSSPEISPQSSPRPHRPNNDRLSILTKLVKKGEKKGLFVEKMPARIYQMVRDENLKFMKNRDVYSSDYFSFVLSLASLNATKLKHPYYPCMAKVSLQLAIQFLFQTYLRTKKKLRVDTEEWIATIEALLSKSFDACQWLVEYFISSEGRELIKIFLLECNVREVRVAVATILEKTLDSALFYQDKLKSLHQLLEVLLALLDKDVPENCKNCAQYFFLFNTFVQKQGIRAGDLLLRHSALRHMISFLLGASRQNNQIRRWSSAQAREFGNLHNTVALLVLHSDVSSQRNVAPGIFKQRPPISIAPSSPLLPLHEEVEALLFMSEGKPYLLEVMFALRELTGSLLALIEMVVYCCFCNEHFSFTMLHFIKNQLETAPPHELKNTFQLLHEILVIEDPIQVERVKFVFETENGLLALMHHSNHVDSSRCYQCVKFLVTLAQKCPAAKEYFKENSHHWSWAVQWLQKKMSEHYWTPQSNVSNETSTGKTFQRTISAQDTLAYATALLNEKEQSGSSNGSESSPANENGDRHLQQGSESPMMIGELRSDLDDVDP
Outline: as §1

USP25 = target: T3, USP25 (UniProt Q9UHP3)
T3 sequence (whole entry): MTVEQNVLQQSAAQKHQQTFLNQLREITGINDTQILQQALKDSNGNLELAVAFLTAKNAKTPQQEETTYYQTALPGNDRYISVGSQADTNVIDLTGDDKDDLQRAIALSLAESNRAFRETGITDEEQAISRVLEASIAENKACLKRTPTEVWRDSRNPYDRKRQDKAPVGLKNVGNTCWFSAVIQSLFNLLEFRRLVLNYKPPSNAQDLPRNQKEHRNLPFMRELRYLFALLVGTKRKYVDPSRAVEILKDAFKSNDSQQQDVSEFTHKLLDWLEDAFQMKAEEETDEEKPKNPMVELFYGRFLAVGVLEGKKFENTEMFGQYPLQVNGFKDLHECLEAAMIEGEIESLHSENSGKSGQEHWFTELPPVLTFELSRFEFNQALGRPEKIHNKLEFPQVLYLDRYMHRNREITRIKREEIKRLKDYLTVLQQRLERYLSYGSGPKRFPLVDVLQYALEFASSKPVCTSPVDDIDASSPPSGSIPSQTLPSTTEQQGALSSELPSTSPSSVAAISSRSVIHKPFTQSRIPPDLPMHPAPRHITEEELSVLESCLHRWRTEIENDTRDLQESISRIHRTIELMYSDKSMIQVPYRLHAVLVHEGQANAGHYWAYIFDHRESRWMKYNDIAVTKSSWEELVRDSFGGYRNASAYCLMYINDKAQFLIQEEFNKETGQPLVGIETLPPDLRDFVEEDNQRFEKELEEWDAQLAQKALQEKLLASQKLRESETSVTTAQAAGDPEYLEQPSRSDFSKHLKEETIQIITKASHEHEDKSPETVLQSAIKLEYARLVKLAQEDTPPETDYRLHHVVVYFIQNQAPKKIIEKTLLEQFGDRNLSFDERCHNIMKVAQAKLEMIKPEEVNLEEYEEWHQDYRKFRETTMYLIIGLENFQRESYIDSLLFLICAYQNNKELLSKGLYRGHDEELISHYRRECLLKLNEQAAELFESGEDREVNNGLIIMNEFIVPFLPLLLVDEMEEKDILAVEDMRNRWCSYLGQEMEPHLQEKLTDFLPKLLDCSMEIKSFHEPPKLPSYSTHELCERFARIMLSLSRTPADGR
Outline: as §1

USP28 = target: T4, USP28 (UniProt Q96RU2)
T4 sequence (whole entry): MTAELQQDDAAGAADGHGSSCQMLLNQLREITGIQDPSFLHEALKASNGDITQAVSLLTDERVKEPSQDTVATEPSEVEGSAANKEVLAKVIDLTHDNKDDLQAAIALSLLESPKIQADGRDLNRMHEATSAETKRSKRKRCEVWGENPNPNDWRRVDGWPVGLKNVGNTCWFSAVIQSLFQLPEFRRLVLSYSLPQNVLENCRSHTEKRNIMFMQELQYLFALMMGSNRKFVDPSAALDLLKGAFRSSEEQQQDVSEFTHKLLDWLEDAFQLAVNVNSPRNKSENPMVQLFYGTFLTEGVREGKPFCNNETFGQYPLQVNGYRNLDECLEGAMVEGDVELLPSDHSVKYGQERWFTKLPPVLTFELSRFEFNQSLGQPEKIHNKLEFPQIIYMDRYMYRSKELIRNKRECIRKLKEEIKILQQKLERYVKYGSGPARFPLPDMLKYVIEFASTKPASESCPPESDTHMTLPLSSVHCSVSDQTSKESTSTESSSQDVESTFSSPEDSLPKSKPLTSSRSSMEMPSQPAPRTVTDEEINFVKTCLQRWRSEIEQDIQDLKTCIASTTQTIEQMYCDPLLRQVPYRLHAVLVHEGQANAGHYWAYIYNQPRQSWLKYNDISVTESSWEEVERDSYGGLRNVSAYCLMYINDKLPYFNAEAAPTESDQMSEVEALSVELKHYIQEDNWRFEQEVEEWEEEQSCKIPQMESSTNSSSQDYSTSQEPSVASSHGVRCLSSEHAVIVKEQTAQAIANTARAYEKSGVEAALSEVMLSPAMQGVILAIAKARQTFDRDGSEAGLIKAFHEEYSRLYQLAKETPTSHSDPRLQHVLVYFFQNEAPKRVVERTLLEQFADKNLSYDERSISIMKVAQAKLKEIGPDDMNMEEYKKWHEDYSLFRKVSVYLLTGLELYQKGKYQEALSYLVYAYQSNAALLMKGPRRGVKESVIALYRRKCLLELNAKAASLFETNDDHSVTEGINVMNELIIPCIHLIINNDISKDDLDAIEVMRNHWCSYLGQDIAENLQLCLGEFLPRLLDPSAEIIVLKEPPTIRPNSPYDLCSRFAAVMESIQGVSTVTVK
Outline: as §1

Measured: log2 ratio of Biotin-Ahx-Ub-VS probe labelling

Cc1cccc(NC(=O)[C@@H]2CCCN2C(=O)CCl)n1
inactive: USP19 -0.349 | USP22 -0.038 | USP24 -0.45 | USP25 -0.327 | USP28 -0.61
